From PubChem BioAssay (NCATS)
Inconclusive results are not listed. A call without a number means that no potency is given here. Values without a mark were called inactive. Activity calls are given as the source filed them. The call rests on the fitted dose curve; in most records, active means well fitted curve in the direction sought with a large enough effect; inconclusive means small, poorly fitted or top-dose-only effect, or another doubt; inactive means no such curve, though single readings can be large; an effect the other way counts as inactive or inconclusive.

Columns and labels:
[1] = NS1 protein of Zika virus - qHTS assay to identify small molecule inhibitors in human HEK 293 cells (AID 1347053); further: series mostly up to about 46 µM; nearly all actives have a fitted effect of over 55% in size
Procedure, shortened: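 HEK 293 cells, seeded 20 h at 37 C, were pretreated with compound 1 h, then infected with ZIKV MR766 (MOI = 0.5) for 24 h. NS1 was read by TR-FRET with two anti-NS1 antibodies, normalized to uninfected and infected wells.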

[2] = qHTS of pediatric cancer cell lines to identify multiple opportunities for drug repurposing: Primary screen for DAOY cells (AID 1347090); further: nearly all actives have a fitted effect of over 55% in size; further: potency means the concentration at half of the fitted maximal effect
Procedure, shortened: (§1)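 Eight- or eleven-point concentration series, 48 h treatment at 37 degrees C in growth media; readout CellTiter-Glo luminescence. Potency and efficacy were taken from the concentration-response curves.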

[3] = qHTS of pediatric cancer cell lines to identify multiple opportunities for drug repurposing: Primary screen for SJ-GBM2 cells (AID 1347091); further: potency means the concentration at half of the fitted maximal effect
Procedure, shortened: as §1

[4] = qHTS of pediatric cancer cell lines to identify multiple opportunities for drug repurposing: Primary screen for A673 cells (AID 1347092); further: nearly all actives have a fitted effect of over 45% in size; further: potency means the concentration at half of the fitted maximal effect
Procedure, shortened: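 Cells are plated, rested 5 h, dosed by pintool, incubated 48 h, then lysed with CellTiter-Glo and read by luminescence. DMSO is the neutral control; bortezomib at 2.3 uM final is the positive control.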

[5] = qHTS of pediatric cancer cell lines to identify multiple opportunities for drug repurposing: Primary screen for SK-N-MC cells (AID 1347093); further: potency means the concentration at half of the fitted maximal effect
Procedure, shortened: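 Metabolically active cells were quantified by ATP-dependent luminescence (CellTiter-Glo, 15 min at room temperature) following 48 h treatment. Cells had been plated at 500-1,000 per well and settled for 5 h beforehand.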

[6] = qHTS of pediatric cancer cell lines to identify multiple opportunities for drug repurposing: Primary screen for BT-37 cells (AID 1347094); further: potency means the concentration at half of the fitted maximal effect
Procedure, shortened: (§2)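 Viability was measured as metabolically active cells after 48 hours of treatment, read by CellTiter-Glo luminescence. Compounds were tested at multiple final concentrations, giving concentration-response curves.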

[7] = qHTS of pediatric cancer cell lines to identify multiple opportunities for drug repurposing: Primary screen for NB-EBc1 cells (AID 1347095); further: potency means the concentration at half of the fitted maximal effect
Procedure, shortened: as §2

[8] = qHTS of pediatric cancer cell lines to identify multiple opportunities for drug repurposing: Primary screen for U-2 OS cells (AID 1347096); further: nearly all actives have a fitted effect of over 50% in size
Procedure, shortened: (§3)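 Cells (500-1,000/well) in growth media were settled 5 h at 37 degrees C, then given compounds for 48 h. Viability was read as CellTiter-Glo luminescence. Primary runs used MIPE at 11 points (0.78 nM-46 µM) and NPC at 8 points (0.59 nM-46 µM); follow-ups used 11 points.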

[9] = qHTS of pediatric cancer cell lines to identify multiple opportunities for drug repurposing: Primary screen for Saos-2 cells (AID 1347097); further: nearly all actives have a fitted effect of over 40% in size
Procedure, shortened: as §2

[10] = qHTS of pediatric cancer cell lines to identify multiple opportunities for drug repurposing: Primary screen for SK-N-SH cells (AID 1347098);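 further: DMSO served as neutral control and bortezomib at 2.3 µM as positive control; nearly all actives have a fitted effect of over 65% in size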
Procedure, shortened: (§4)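 Cells (500-1,000/well) rested 5 h, then received compounds for 48 h; metabolically active cells were measured by CellTiter-Glo luminescence. Final concentrations spanned up to 46 µM (MIPE, 11-point) or 0.59 nM-46 µM (NPC, 8-point) in primary screens, 11-point in follow-ups.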

[11] = qHTS of pediatric cancer cell lines to identify multiple opportunities for drug repurposing: Primary screen for LAN-5 cells (AID 1347100); further: potency means the concentration at half of the fitted maximal effect
Procedure, shortened: as §3

[12] = qHTS of pediatric cancer cell lines to identify multiple opportunities for drug repurposing: Primary screen for Rh18 cells (AID 1347102); further: nearly all actives have a fitted effect of over 65% in size
Procedure, shortened: as §3

[13] = qHTS of pediatric cancer cell lines to identify multiple opportunities for drug repurposing: Primary screen for OHS-50 cells (AID 1347103); further: nearly all actives have a fitted effect of over 40% in size; further: potency means the concentration at half of the fitted maximal effect
Procedure, shortened: as §4

[14] = qHTS of pediatric cancer cell lines to identify multiple opportunities for drug repurposing: Primary screen for NB1643 cells (AID 1347099); further: nearly all actives have a fitted effect of over 50% in size; further: potency means the concentration at half of the fitted maximal effect
Procedure, shortened: as §2

[15] = qHTS of pediatric cancer cell lines to identify multiple opportunities for drug repurposing: Primary screen for TC32 cells (AID 1347089); further: nearly all actives have a fitted effect of over 60% in size
Procedure, shortened: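 Measured quantity: luminescence from CellTiter-Glo, reflecting metabolically active TC32 cells following 48 h of compound. Curves came straight from multi-point titrations, with 8 or 11 points in primary and 11 in confirmatory screening.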

[16] = qHTS of pediatric cancer cell lines to identify multiple opportunities for drug repurposing: Primary screen for BT-12 cells (AID 1347101); further: nearly all actives have a fitted effect of over 25% in size
Procedure, shortened: as §4

Compound | Potency [1] | Potency [2] | Potency [3] | Potency [4] | Potency [5] | Potency [6] | Potency [7] | Potency [8] | Potency [9] | Potency [10] | Potency [11] | Potency [12] | Potency [13] | Potency [14] | Potency [15] | Potency [16]
FC(F)(F)C(F)(F)C(F)(F)C(F)(F)C(F)(F)C(F)(F)C(F)(F)C(F)(F)Br | inactive | inactive | inactive | inactive | inactive | inactive | inactive | inactive | inactive | inactive | inactive | inactive | inactive |  |  | 
CCCCCCCCCCCCOCCOCCOCCOCCOCCOCCOCCOCCOCCO | inactive | 16.8 µM (active) |  | 21.1 µM (active) |  | 19.5 µM (active) | 21.1 µM (active) | inactive |  | inactive |  |  | 15.5 µM (active) | inactive |  | 
CC(C)(C)CC(C)(C)c1ccc(O)c(-n2nc3ccccc3n2)c1 |  | inactive | inactive | inactive |  | inactive | inactive | inactive | inactive | inactive | inactive | inactive |  | inactive | inactive | inactive
CC[N+](C)(CC)CCOC(=O)C(O)(c1ccccc1)C1CCCCC1 (stereo not given) |  | inactive | inactive | inactive | inactive | inactive | inactive | inactive | inactive | inactive | inactive | inactive | inactive | inactive | inactive | inactive
COc1cc([C@H]2Oc3cc([C@H]4Oc5cc(O)cc(O)c5C(=O)[C@@H]4O)ccc3O[C@@H]2CO)ccc1O | inactive | inactive | inactive |  | 33.5 µM (active) | inactive | inactive | inactive |  | inactive | inactive | inactive | inactive | inactive |  | inactive
C[C@H]1[C@H]2CC[C@H]3[C@@H]4CC=C5C[C@@H](N(C)C)CC[C@]5(C)[C@H]4CC[C@]23CN1C | inactive | inactive | inactive |  |  |  | inactive | inactive |  | inactive | inactive | inactive |  |  |  | inactive
CCN(CC)CCNC(=O)c1cc(Br)c(N)cc1OC |  | inactive | inactive | inactive | inactive | inactive | inactive | inactive | inactive | inactive | inactive | inactive | inactive | inactive | inactive | inactive
Cc1ccc2c(Br)cc(Br)c(O)c2n1 | inactive | 8.41 µM (active) | 13.3 µM (active) | 2.66 µM (active) |  | 8.71 µM (active) | 2.99 µM (active) |  |  |  | 11.9 µM (active) |  | 11 µM (active) | 15 µM (active) |  | 
Oc1ccccc1C=NCc1ccccc1 |  | inactive | inactive | inactive | inactive | inactive | inactive | inactive | inactive | inactive | inactive | inactive | inactive | inactive | inactive | 
